Values without a mark were called inactive.
Key:
Conditions in all cases: 60 µM; 5 days; temperature: 20 °C
Meloidogyne hapla J2 = assay: proportion of mobile M. hapla J2 relative to DMSO control (fraction of DMSO control); higher = more viable, less nematicidal, active = 0.7 or less
How it was run: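 Two biological replicates were run and averaged, each on 96-well plates in which about 25 M. hapla J2 sat in distilled water per well. Compound was pinned in to give 60 µM final and 0.6% v/v DMSO, and the sealed plates were shaken at 200 rpm and 20 °C for 5 days before 2 µL 1 M NaOH was added. Mobility was scored microscopically and divided by the mean from the plate's DMSO-only wells, of which there were eight.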

[1] = system: Caenorhabditis elegans dauer (daf-2(e1370)); assay: proportion of mobile C. elegans dauer larvae relative to DMSO control (fraction of DMSO control); higher = more viable, less nematicidal, active = 0.63 or less; extreme values may be limits of the assay
How it was run: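 The proportion of mobile worms, relative to DMSO wells, was scored by dissection microscope and averaged over two biological replicates. Worms were C. elegans dauers, about 20 per well in liquid NGM in 96-well plates, generated from synchronized larvae on MYOB plates with E. coli OP50 at 25 °C for 48 h. They were treated with compound pinned to 60 µM final (0.6% v/v DMSO) and kept in sealed plates shaken at 200 rpm for 5 days at 20 °C.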

Ditylenchus dipsaci = assay: proportion of mobile D. dipsaci (mixed stage) relative to DMSO control (fraction of DMSO control); higher = more viable, less nematicidal, active = 0.86 or less; extreme values may be limits of the assay
How it was run: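 The worms, D. dipsaci raised on pea plants in Gamborg B-5 agar, were recovered through a filter funnel into water. Each well of a 96-well plate then held about 20 of them in distilled water plus pinned compound at 60 µM final (0.6% v/v DMSO), and the sealed plates were shaken at 200 rpm at 20 °C for 5 days. Following addition of 2 µL 1 M NaOH, mobile worms were counted by microscopy, and mobility was expressed against DMSO controls as the average of two biological replicates.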

Row | SMILES | proportion of mobile M. hapla J2 (Meloidogyne hapla J2) | proportion of mobile C. elegans dauer larvae [1] | proportion of mobile D. dipsaci (Ditylenchus dipsaci)
1 | Cc1ccc(SCc2nc(-c3cccnc3)no2)cc1 | 1.1 | 0.75 | –
2 | CC1CCN(C(=O)CSc2nnc(-c3cc4ccccc4o3)o2)CC1 | 0.996 | 1 | 1
3 | Clc1ccc(SCc2nc(-c3cccnc3)no2)cc1 | 0.938 | 0.156 (active) | 1
4 | c1coc(-c2nnc(-c3ccco3)o2)c1 | 1.03 | 1 | 1
5 | O=C(CSc1nnc(-c2cccc(F)c2)o1)Nc1ccccc1C(=O)c1ccccc1 | 0.889 | 1 | 1
6 | COc1ccc(CSc2nnc(-c3ccc(Cl)cc3Cl)o2)cc1 | 1.01 | 1 | 1
7 | Fc1ccccc1-c1nc(-c2ccccc2)no1 | 0.991 | 1 | 1
8 | Clc1ccc(-c2nc(-c3ccncc3)no2)cc1Cl | 0.987 | 1 | 1
9 | O=C(CSc1nnc(-c2ccccc2)o1)Nc1cccc(C(F)(F)F)c1 | 1 | 1 | 1
10 | Cc1ccc(OCc2nc(-c3ccccc3Cl)no2)cc1C | 1.04 | 1 | 1
11 | COc1ccccc1-c1noc(-c2ccc(C(C)(C)C)cc2)n1 | 1.03 | 1 | 1
12 | N#Cc1ccccc1NC(=O)CSc1nnc(-c2ccccc2)o1 | 0.955 | 1 | 1
13 | O=C(CSc1nnc(-c2ccccc2)o1)NCc1ccccc1 | 0.948 | 1 | 1

— the supplement of paper PMC11219838
